Experiment [1] is described as follows: Cell Viability - Hek293 (AID 427;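 active = compounds whose dose-response curve shows a full or clear partial loss of cell viability, called from curve shape rather than a numeric limit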;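 note: potency is the fitted concentration of half-maximal effect; cells exposed to compound for 40 hours at 37 °C before reading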). The conditions noted are these: qHTS. Summed up:
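qHTS, human embryonic kidney (adenovirus-transformed) cells; 40 hr cpd, 37 °C; CellTiter-Glo ATP luminescence. Norm: DMSO = 0, 100 uM tamoxifen = 100% inhibition. Hill-fit AC50.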
(Quantitative high-throughput screening tests each substance at several concentrations.)

Experiment [2] is described as follows: Cell Viability - N2a (AID 540).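 Note: cells exposed to compound for 40 h at 37 °C; plate controls were DMSO alone for no effect and tamoxifen control for full effect; nearly all actives have a fitted effect of over 45% in size.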 The conditions noted are these: N2a mouse neuroblastoma cell viability; activity change, negative = cytotoxicity: at 92.2 µM (top of the series). The gist of the method: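 Luminescent ATP signal (CellTiter-Glo, 20 min at room temperature) served as the viability read-out after N2a cells were treated with compounds for 40 hours at 37 °C. Concentration-response data were fitted to the Hill equation for AC50.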

Experiment [3] in a line: Cell Viability - H-4-II-E (AID 543). Note: nearly all actives have a fitted effect of over 35% in size. Note: potency is the fitted concentration of half-maximal effect. The conditions noted are these: H-4-II-E rat hepatoma viability; series mostly up to 92.2 µM. The gist of the method:
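Luminescent ATP signal (CellTiter-Glo) served as the viability read-out, with cytotoxicity seen as a concentration-dependent ATP drop. Cells were treated for 40 hours in complete medium. AC50 values derive from Hill-equation modelling.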

Experiment [4] in a line: Cellular Toxicity (caspase-3) SHSY5Y (AID 657). The conditions noted are these: SH-SY5Y caspase-3 activation, DMSO zero, 10 µM staurosporine = 100%; series mostly up to 91.7 µM. Summed up:
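SH-SY5Y human neuroblastoma cells, 1500/well, exposed to compound for 16 hours at 37 °C in complete medium. Caspase-3/7 activity read by Caspase-Glo luminescence after 1 hr at room temperature, normalized to DMSO and 10 uM staurosporine; AC50 from Hill fit.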

The nature of experiment [5]: Cellular Toxicity (caspase-3) Mesangial (AID 660).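 Note: cells exposed to compound for 16 h before the caspase read.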 The conditions noted are these: mesangial cells, normalized: DMSO 0%, 100 µM tamoxifen 100%; series mostly up to 91.7 µM. Summed up:
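Mesangial cells, 1000/well, 5 h settle at 37 °C; compound 16 h, 37 °C; Caspase-Glo 3/7 reagent 20 min RT; luminescence. Norm.: DMSO = 0%, tamoxifen 100 uM = 100%. AC50, Hill fit.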

Experiment [6] in a line: Cellular Toxicity (caspase-3) SK-N-SH (AID 661).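 Note: 0% = DMSO basal and 100% = 10 µM staurosporine.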 The conditions noted are these: SK-N-SH caspase-3 activation, qHTS; series mostly up to 91.7 µM. Summed up: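 Human neuroblastoma SK-N-SH, 1500 cells/well, 5 hr pre-incubation, then compound 16 hr, 37 °C. Caspase-Glo 3/7 reagent, 1 hr RT, luminescence. Norm. to DMSO/10 uM staurosporine; Hill-fit AC50.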
The nature of experiment [7]: Cellular Toxicity (caspase-3) Renal Proximal Tubule (AID 667).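 Note: cells exposed to compound for 16 hours at 37 °C before detection; 0% = DMSO basal and 100% = 10 µM staurosporine.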 The conditions noted are these: renal proximal tubule cells; series mostly up to 91.7 µM. Summed up: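 Freshly isolated primary rat kidney proximal tubule cells, 1000/well, treated 16 hr at 37 °C, then Caspase-Glo 3/7 luminescence after 1 hr. Normalized to DMSO and 10 uM staurosporine; AC50 from Hill fit.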

A short description of experiment [8]: Cell Viability - LYMP1-003 - Assay at 24 hr (AID 963).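 Note: plate controls were DMSO only for no effect and tetraoctylammonium bromide positive control for full effect.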 The conditions noted are these: LYMP1-003 lymphoblastoid cell viability; series mostly up to 92.2 µM. Summed up: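 Cells seeded at 2500/well, 5 hr at 37 C; compounds added; 24 hr at 37 C; CellTiter-Glo added, 30 min room temperature; luminescence read. Decrease in ATP taken as cytotoxicity, AC50 from Hill modelling.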

Experiment [9] can be described thus: Cell Viability - LYMP2-003 (AID 965).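 Note: cells exposed to compounds for 24 h before reading; 0% = DMSO only and full effect = 92 µM tetraoctylammonium bromide; nearly all actives have a fitted effect of over 50% in size.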 The conditions noted are these: LYMP2-003 lymphoblastoid cell viability; series mostly up to 92.2 µM. Summed up:
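Human lymphoblastoid LYMP2-003 cells, 2500/well, exposed to compounds for 24 h at 37 C in complete medium. Viability read as intracellular ATP by CellTiter-Glo luminescence; AC50 from Hill-equation fits of qHTS concentration-response data.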

The nature of experiment [10]: Cell Viability - LYMP2-005 (AID 967).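 Note: plate controls were DMSO only for no effect and 92 µM tetraoctylammonium bromide control for full effect.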 The conditions noted are these: LYMP2-005 lymphoblastoid cell viability; series mostly up to 92.2 µM. Summed up:
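Human lymphoblastoid LYMP2-005 cells, 2,500 per well in complete medium, rested 5 h at 37C then compound-treated 24 h at 37C. Intracellular ATP read by CellTiter-Glo luminescence after 30 min at room temperature; AC50 from Hill-equation fits of concentration-response data.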

The nature of experiment [11]: Cell Viability - LYMP2-009 (AID 968). Note: nearly all actives have a fitted effect of over 55% in size. Note: potency is the fitted concentration of half-maximal effect. The conditions noted are these: LYMP2-009 lymphoblastoid cell viability; series mostly up to 92.2 µM.
Experiment [12] is described as follows: Cell Viability - LYMP2-013 (AID 970). Note: nearly all actives have a fitted effect of over 55% in size. Note: potency is the fitted concentration of half-maximal effect. The conditions noted are these: LYMP2-013 lymphoblastoid cells viability; series mostly up to 92.2 µM. Summed up: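 qHTS; 2500 lymphoblastoid cells/well; 5 hr 37 C settle; cpd 24 hr 37 C; CellTiter-Glo, 30 min RT; luminescence. AC50 = Hill fit.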
A short description of experiment [13]: Cell Viability - LYMP2-023 (AID 975).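 For activity change, negative = cytotoxicity: cellular ATP measured by luciferase luminescence as viability proxy; plate controls were DMSO only for no effect and 92 µM tetraoctylammonium bromide control for full effect.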 Note: nearly all actives have a fitted effect of over 55% in size. Note: potency is the fitted concentration of half-maximal effect. The conditions noted are these: LYMP2-023 lymphoblastoid cell viability; series mostly up to 92.2 µM. Summed up: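 2500 cells/well, 5 hr 37 C; cpd 24 hr 37 C; CellTiter-Glo, 30 min RT; luminescence. qHTS conc-response, Hill fit -> AC50. Pos ctrl tetraoctylammonium bromide.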
Experiment [14] in a line: Cell Viability - LYMP2-016 (AID 984). Note: % is set by controls: 0 for no effect and ±100 for the full control effect; nearly all actives have a fitted effect of over 55% in size. The conditions noted are these: LYMP2-016 lymphoblastoid cell viability, qHTS; series mostly up to 92.2 µM. The gist of the method:
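Human lymphoblastoid LYMP2-016 cells, 2500 per well, treated with compounds for 24 h at 37 C. Viability read as intracellular ATP by CellTiter-Glo luminescence after 30 min at room temperature; AC50 from Hill fits of concentration-response.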

Experiment [15] deals with Vitamin D3 receptor (Homo sapiens) (UniProt P11473). The experiment is described as follows: qHTS assay for small molecule antagonists of vitamin D receptor signaling (AID 588541; calls by dose curve;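 note: receptor activated by calcitriol during compound treatment; % is set by controls: 0 for no effect and ±100 for the full control effect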). The conditions noted are these: HEK293T VDR-UAS-bla, beta-lactamase ratio, antagonist mode; series mostly up to 76.7 µM. The gist of the method:
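Antagonist-mode beta-lactamase reporter assay: HEK293T VDR-UAS-bla cells were exposed to titrated compound alongside 1-alpha,25-dihydroxyvitamin D3 at 3 nM final for 16 h. Values were normalized to the 50 nM agonist control and DMSO basal, with IC50 and efficacy from Hill equation fits.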

Experiment [16] in a line: qHTS assay for small molecule agonists of retinoid X receptor alpha signaling (AID 588544). The conditions noted are these: HEK293T RXRa-UAS-bla, beta-lactamase reporter, 18 h; 530 nm emission.
Experiment [17] is described as follows: qHTS assay for small molecule activators of the p53 signaling pathway (AID 651743; active = well fitted activation curve with a large enough effect in the signal ratio, not every such curve was filed as active; the % refers to the signal ratio; note: % of control where 0% means no effect). The conditions noted are these: HCT-116 p53RE-bla, beta-lactamase FRET ratio, 16 h; activation: stronger effect = higher value. The gist of the method: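 Read-out is fluorescence intensity from the LiveBLAzer B/G FRET substrate, added for 2 hours at room temperature after HCT-116 p53RE-bla cells had been incubated with compounds for 16 hours at 37 C.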

A short description of experiment [18]: qHTS assay for small molecule agonists of the antioxidant response element (ARE) signaling pathway measured by Nrf2-dependant transcriptional activity - cell viability counter screen (AID 720653; active = well fitted curve in the direction sought with a large enough effect in the repeat runs; an effect the other way counts as inactive or inconclusive; note: % is set by controls: 0 for no effect and ±100 for the full control effect). The conditions noted are these: ARE-bla HepG2 viability, CellTiter-Glo ATP luminescence, 16 h; stronger effect = lower value. Summed up: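 Cytotoxicity counter screen: intracellular ATP quantified by CellTiter-Glo luminescence in the same ARE-bla HepG2 plates, after 16 h compound exposure and a 2 h beta-lactamase substrate step.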

Experiment [19] in a line: qHTS assay for cell viability of HEK293 cells (AID 743288). Note: % is set by controls: 0 for no effect and ±100 for the full control effect; nearly all actives have a fitted effect of over 50% in size. The conditions noted are these: ATP luminescence (CellTiter-Glo), 18 h, stronger effect = lower value. Summed up: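 Parental HEK293 cells, 2,000 per well, preincubated at least 5 h at 37 C, then exposed to compounds in DMSO for 18 h at 37 C. Viability by CellTiter-Glo ATP luminescence after 30 min at room temperature.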

Experiment [20] in a line: Cell Viability - LYMP2-017 (AID 972). For activity change, negative = cytotoxicity: % is set by controls: 0 for no effect and ±100 for the full control effect. Note: nearly all actives have a fitted effect of over 55% in size. Note: potency is the fitted concentration of half-maximal effect. The conditions noted are these: LYMP2-017 lymphoblastoid cell viability; series mostly up to 92.2 µM. The gist of the method:
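2500 cells/well, 5 h 37 C; cpd 24 h 37 C in complete medium; CellTiter-Glo, 30 min RT; luminescence (ATP). AC50 via Hill fit, qHTS.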

“And” between values parts separate entries of the source, which are not always exact repeats. Equal values may be shown once. Records with an inconclusive call do not appear. The source made the active and inactive calls. Unless noted, calls come from the whole dose curve; as a rule, active = well fitted curve in the direction sought with a large enough effect; inconclusive = small, poorly fitted or top-dose-only effect, or another doubt; inactive = no such curve, though single readings can be large; an effect the other way counts as inactive or inconclusive.

Vitamin D3 receptor (Homo sapiens), sequence (P11473 whole entry, looked up): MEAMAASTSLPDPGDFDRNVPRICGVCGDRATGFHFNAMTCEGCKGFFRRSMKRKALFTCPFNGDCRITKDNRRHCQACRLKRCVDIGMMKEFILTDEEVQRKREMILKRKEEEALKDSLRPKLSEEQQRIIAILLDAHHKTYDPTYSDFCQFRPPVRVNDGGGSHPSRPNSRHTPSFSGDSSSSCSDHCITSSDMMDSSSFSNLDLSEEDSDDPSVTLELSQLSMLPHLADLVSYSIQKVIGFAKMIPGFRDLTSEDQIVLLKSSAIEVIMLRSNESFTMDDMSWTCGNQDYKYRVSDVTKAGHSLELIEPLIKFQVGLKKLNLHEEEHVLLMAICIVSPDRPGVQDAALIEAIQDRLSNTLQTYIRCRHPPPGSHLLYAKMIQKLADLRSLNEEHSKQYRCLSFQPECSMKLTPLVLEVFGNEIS

For `CCN(N=O)C(N)=O`, in experiment [1], the Potency was > 92 µM (inactive). Moreover, the Potency entry in experiment [2], in [3], in [6], in [9], in experiment [10] and in [11] was “inactive” in each case. Moreover, the Potency result in experiment [12], in experiment [13] and in experiment [14] was “inactive” each time. Further, the call in experiment [4], in experiment [5], in experiment [7], in [8] and in experiment [15] was inactive. Besides, the max response in experiment [16] was -12%; in experiment [18], 1.02% (inactive); in [19], 9% (inactive). Moreover, in experiment [17], the activation was 0.306% (inactive).
With `CCCCCCCCCCCOC(=O)c1ccccc1C(=O)OCCCCCCCCCCC`, the Potency in [1] is > 92 µM (inactive). Further, the Potency entry in experiment [2], in [3], in experiment [6], in [10], in [11] and in experiment [12] was “inactive” throughout. Also, the Potency entry in [20] and in experiment [14] was “inactive” throughout. In addition, the compound was called inactive in [4], in experiment [7], in experiment [8] and in [15]. Also, the max response in experiment [16] was -1.51%; in experiment [18], 3.11% (inactive); in experiment [19] it was 3% (inactive). The activation in experiment [17] is 2.34% (inactive).
For the compound `O=C(O)C(Br)Br`, in [1], the Potency is > 92 µM (inactive). In addition, the Potency entry in experiment [2], in experiment [3], in experiment [9], in experiment [11], in [20] and in experiment [13] was “inactive” each time. Also, in [14], the Potency result is “inactive”. Further, the outcome in experiment [5], in experiment [7], in experiment [8] and in [15] was inactive. Also, the max response in experiment [16] is -1.1%; in [18], -17.6% (inactive); in [19], -1.04% (inactive). Moreover, the activation in [17] was 6.12% (inactive).
Take `Cc1ccc(N=C=O)cc1N=C=O`: the Potency in [1] was > 92 µM (inactive). The Potency entry in experiment [2], in [3], in [6], in experiment [9], in [10] and in experiment [11] was “inactive” each time. The Potency entry in experiment [12], in [20] and in experiment [14] was “inactive” each time. The compound was called inactive in experiment [4], in [5], in experiment [7], in [8] and in experiment [15]. Also, the max response in experiment [16] is -4.25% and -19.3%; in experiment [18] it was -4.8% (inactive) and -0.784% (inactive); in experiment [19] it was -9.26% (inactive) and -8.71% (inactive). Also, the activation in experiment [17] is -2.11% (inactive) and -1.5% (inactive).
As for `Oc1cc(Cl)ccc1Cl`, the Potency in experiment [1] was > 92 µM (inactive). The Potency entry in [2], in [3], in [6], in experiment [9], in experiment [10] and in experiment [11] was “inactive” in each case. In addition, the Potency entry in experiment [12], in [20], in experiment [13] and in experiment [14] was “inactive” in each case. Besides, the call in experiment [4], in experiment [7], in experiment [8] and in experiment [15] was inactive. The max response was -10.2% and -8.32% in [16]; 14.5% (inactive) and -2.04% (inactive) in [18]. For the same compound, in experiment [17], the activation is 0.543% (inactive) and -4% (inactive).
With `O=[N+]([O-])/C=C/c1ccccc1`, the Potency in experiment [3] was 5.01 µM (active); in [11], 50.1 µM (active); in experiment [12], 50.1 µM (active); in [20], 50.1 µM (active); in experiment [13], 50.1 µM (active). For the same compound, the result in [5], in [8] and in experiment [15] was inactive. The Potency entry in experiment [10] is “inactive”. For the same compound, the max response in experiment [16] is -4.59%; in [18], -1.14% (inactive); in experiment [19], -10.7% (inactive). Moreover, the activation in experiment [17] was 10.5% (inactive).
Turning to `C(CCOCC1CO1)COCC1CO1` (configuration not stated), in [1], the Potency is > 92 µM (inactive). In addition, the Potency result in experiment [2], in [3], in experiment [6], in experiment [9], in [10] and in experiment [11] was “inactive” each time. Besides, the Potency result in experiment [12], in [20], in [13] and in [14] was “inactive” in each case. The compound was classed as inactive in [4], in [5], in [7], in experiment [8] and in experiment [15]. For the same compound, the max response in experiment [16] was -1.76%; in experiment [18] it was 15.2% (inactive); in experiment [19] it was -15.1% (inactive). The activation in [17] is 15.9% (inactive).
